Structures are written as SMILES. Records with an inconclusive call do not appear. Entries that show only a call come without a potency. Calls of active or inactive are those of the source. Calls follow the shape of the dose curve; as a rule, active = well fitted cell-killing curve with a large enough effect; inconclusive = small, poorly fitted or top-dose-only effect; inactive = flat fitted curve, though single readings scatter.

The nature of this assay: Cell Viability - LYMP2-025 (AID 976).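 Also: cells exposed to compound for 24 h at 37 °C.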 As to conditions: LYMP2-025 lymphoblastoid cell viability; series mostly up to 92.2 µM. The text has this:
NIH Chemical Genomics Center [NCGC]
NIH Molecular Libraries Screening Centers Network [MLSCN]
National Institutes of Environmental Health Sciences [NIEHS]
National Toxicology Program [NTP]
We have developed a 1536-well cell-based assay for quantitative high throughput screening (qHTS) against a number of cell lines to determine in vitro cytotoxicity of small molecules. This particular assay uses a human lymphoblastoid cell line (LYMP2-025) purchased from Coriell Institute for Medical Research.
NCGC Assay Protocol Summary:
The CellTiter-Glo luminescent cell viability assay (Promega) is a homogeneous method to measure the number of viable cells in culture. The end point readout of this assay is based on quantitation of intracellular ATP, an indicator of metabolic activity, using the luciferase reaction. Luciferase catalyzes the oxidation of beetle Luciferin to oxyluciferin and light in the presence of ATP. The luminescent signal is proportional to amount of ATP present.
Using the CellTiter-Glo luminescent cell viability assay, the amount of cellular ATP was measured in the lymphoblastoid cell line with complete culture medium following compound treatment for 24 hours. The assay was performed in opaque white Kalypsys 1536-well plates. In the screen, tetraoctylammonium bromide was used as positive control. Library compounds were measured for their ability to cause acute toxicity in the cell line, as reflected by a decrease in intracellular ATP levels, in a concentration-dependent manner. […] AC50 values were determined from concentration-response data modeled with the standard Hill equation.
qHTS protocol for CellTiter Glo lymphoblastoid cellular assay
[Step] [Parameter] [Value] [Description]
1. Reagent; 5 uL; 2500 lymphoblastoid cells/well
2. Time; 5 hr; 37 C incubation
4. Controls; 23 nL; Tetraoctylammonium bromide 6.4pM to 92 uM
5. Time; 24 hr; 37 C incubation
6. Reagent; 5 uL; CellTiter Glo reagent
7. Time; 30 min; Room Temperature
8. Detection; Luminescence; Viewlux plate reader
Keywords: cell viability, cytotoxicity, lymphoblastoid cell line, luminescence, NTPHTS, NTPHTS_NCGC, NIEHS, DSSTox, MLSMR, MLSCN, NIH Roadmap, qHTS, NCGC
As to `O=C(Cl)c1ccccc1[N+](=O)[O-]`, the Potency result is “inactive”.
Under `Cc1ccc2ccccc2c1[N+](=O)[O-]` stands “inactive”.
The value for `Nc1cccc([N+](=O)[O-])c1` was “inactive”; that for `CCCCCCCCN` was “inactive”.
Under `CC1(N)CCC(C(C)(C)N)CC1` (stereo not given) stands “inactive”; under `CCCCCCC(=O)O`, “inactive”; under `CC1CCC2CC1C2(C)C` (stereo not given), “inactive”.
For the compound `CC(=O)C1(C)CC2=C(CCCC2(C)C)CC1C` (stereo not given), the Potency entry was “inactive”.
On to `C=C(C)C(=O)OC`, for which the Potency entry was “inactive”.
The value for `FB(F)F` was “inactive”.
Under `CCCCCCCCC/C=C/CC1CC(=O)OC1=O` (stereo not given) stands “inactive”.
Turning to `CO[Si](CCCNCCC[Si](OC)(OC)OC)(OC)OC`, the Potency entry is “inactive”.
Under `Cc1ccccc1C(N)=O` stands “inactive”.
The value for `C=Cc1ccc(C=C)cc1` was “inactive”; that for `CC(C)(O)C(=O)O` was “inactive”.
Under `CC1CCCO1` (stereo not given) stands “inactive”; under `CC(C)Nc1ccccc1`, “inactive”; under `CC(O)COC(C)(C)C` (stereo not given), “inactive”.
For `CCCCC=O`, the Potency result was “inactive”.
Under `Nc1cc(Cl)c([N+](=O)[O-])cc1O` stands “inactive”.
Under `ClC/C=C/CCl` stands “inactive”.
Under `COc1ccc(OC)cc1` stands “inactive”.
For `CC(=O)CC(C)C`, the Potency result is “inactive”.
For the compound `CC#N`, the Potency entry is “inactive”.
On to `Cc1c(N)cccc1N`, for which the Potency result is “inactive”.
Under `O=Cc1ccc(Cl)cc1` stands “inactive”; under `NC(=O)c1cccc([N+](=O)[O-])c1`, “inactive”.
Under `O=Cc1c(Cl)cccc1Cl` stands “inactive”; under `O=[N+]([O-])c1cccc(C(F)(F)F)c1`, “inactive”.
As for `Cc1ccc(N(C)C)cc1`, the Potency result was “inactive”.
The value for `CC(C)=CCl` was “inactive”; that for `O=[N+]([O-])c1ccc2nc[nH]c2c1` was “inactive”.
Under `Oc1cccc(Nc2ccccc2)c1` stands “inactive”; under `FC(F)(F)c1ccccc1Cl`, “inactive”; under `Nc1c(Cl)cc(Cl)cc1Cl`, “inactive”.
Under `ClCCl` stands “inactive”; under `c1ccc2c(c1)ccc1ncccc12`, “inactive”.
With `C1COC1`, the Potency entry was “inactive”.
Under `CC(=O)Nc1cccc(N)c1` stands “inactive”; under `CCCCCCCN`, “inactive”.

The values are drawn from PubChem BioAssay (NCATS).
